Screening results: PubChem, The Scripps Research Institute Molecular Screening Center
MITF primary: inhibitors of human MITF. 650,000 tested, 0.91% active. AlphaScreen MITF homodimerization, bead proximity signal. AID 1259374. inhibition, % at 2.6 µM; in the data active means inhibition above about 50%
GPR151 ag: activators of human GPR151 | 650,000 tested, 1% active | Q8TDV0 | PathHunter beta-arrestin GPR151 cells, luminescence | activation, % at 11.2 µM; in the data active means activation above about 4.9%
TEAD-YAP block: TEAD-YAP interaction inhibition; HEK-TIYL cells, TEAD-Gal4/YAP UAS-luciferase luminescence; inhibition, % at 9.12 µM; 640,000 tested, 1.4% active; in the data active means inhibition above about 32%
FBW7 act: activators of human E3 ligase FBW7 | Q969H0 | AlphaScreen FBW7–phospho-cyclin E peptide binding, activator screen | normalized activity (activation), % at 26.1 µM | 650,000 tested, 0.13% active; in the data active means normalized activity above about 1.9%;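 further: purified mutant Fbw7 with reduced substrate affinity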
GPR151 conf act: confirmation of human GPR151 activators; 6,700 tested, under 10 active; AID 1508609; activation, % at 11.2 µM; GPR151 PathHunter beta-arrestin cells, luminescence, 90 min; % of EA-reagent control over plate median; shares compounds with GPR151 ag;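 active means mean percent activation across replicates above the confirmation screen cutoff of 4.91%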
GPR119 ag: counter-screen for GPR151 activators: effect on human GPR119; shares compounds with GPR151 ag; GPR119 PathHunter beta-arrestin cells, luminescence, 90 min; 0 = compound-well median, 100 = enzyme-acceptor control; activation, % at 11.2 µM; 6,700 tested, 0.3% active; AID 1508611;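 active means mean percent activation in the counterscreen above 29.09%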;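 further: counterscreen on off-target GPR119 to flag nonselective hits from the GPR151 activator screen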
Numbers stand for hits; – = inactive; · = no result given. Compounds with a hit are over-represented: about 3.5% of the library has one in this group of screens.

SMILES | MITF primary | GPR151 ag | TEAD-YAP block | FBW7 act | GPR151 conf act | GPR119 ag
COc1ccc(N2C(=O)/C(=C/c3cc(C)n(C)c3C)C(=O)NC2=S)cc1 | – | – | – | – | · | ·
Cc1ccc(C(=O)NCN2CCN(c3ccccc3)CC2)cc1 | – | 6.0 | – | – | – | –
CCc1ccc(-c2cc(C(=O)N3CCN(C/C=C/c4ccccc4)CC3)c3ccccc3n2)cc1 | – | 5.3 | 47 | – | – | –
CC(C)(C)c1nn2cnnc2n(/N=C/c2ccccc2I)c1=O | – | – | – | – | · | ·
CNC(=O)Cc1nc2ccccc2n1CC(=O)Nc1ccccc1OC | – | – | – | – | · | ·
COc1ccccc1C(=O)N/N=C(\C)CC(=O)Nc1ccccc1Br | – | 7.6 | – | – | – | –
CCCNC(=O)c1cncc(-c2ccc(C(=O)NC3CC3)cc2)c1 | – | 5.7 | – | – | – | –
Cc1c(C(=O)N2CCN(Cc3ccccc3)CC2)sc2ncn(Cc3ccccc3Cl)c(=O)c12 | – | – | – | – | · | ·
Cc1nc(-c2c(C(F)(F)F)oc3c(C)c(C)ccc3c2=O)cs1 | – | – | – | – | · | ·
